Assay outcomes deposited in PubChem BioAssay by several laboratories.
CYP2C19 activ – increases human CYP2C19 enzyme activity; P33261; recombinant CYP2C19, luciferin-H EGE luminescence; hits give high values; 0 = fully inhibited enzyme, 1 = untreated enzyme; activation factor at 5 µM; 96,000 tested, under 10 active;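 active = activation factor of at least 2 at 5 µM in the primary screen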;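 also: 0 = wells with 2.5 mM tranylcypromine and 1 = vehicle-only wells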
F-actin modifier – cytoskeleton assembly modification; HUVEC TNFa F-actin phalloidin imaging, high content; inhibition, % at 2 µM; hit rate 0.18% among 91,000; AID 836;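 active = inhibition above the batch mean plus 3 SD and confirmed as a hit by visual image inspection, cut at about 30% in these data, passing the limit was not always enough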
CYP2C19 inh – human CYP2C19 inhibition | P33261 | CYP2C19 Supersomes, luciferin-H EGE luminescence, 30 min | inhibition, % at 5 µM | hit rate 21% among 96,000;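 active = CYP2C19 inhibition above a set limit at 5 µM in the primary screen, cut at about 50% in these data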;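 also: plate controls were negative control wells for no effect and 2.5 mM tranylcypromine positive control for full effect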
E-sel TNF inh – TNF alpha driven E-selectin expression inhibition; AID 1246; hit rate 0.71% among 120,000; HUVEC TNFa-induced E-selectin immunofluorescence, high content; inhibition, % at 2 µM;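 active = inhibition above the batch mean plus 3 SD, and confirmed as a hit on visual image review, cut at about 43% in these data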;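 also: 0% = TNF-stimulated DMSO wells and 100% = unstimulated control wells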
CYP2C9 activ – activators of human CYP2C9; P11712; AID 1024; activation factor at 5 µM; hit rate 1.4% among 96,000; recombinant CYP2C9, luciferin-H conversion, luminescence; hits give high values; factor 1 = untreated enzyme, 0 = blocked;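 active = activation factor of 2 or more for CYP2C9 at a 5 µM dose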;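 also: 0 = sulfaphenazole-blocked wells and 1 = vehicle-only wells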
Target sequence (P11712 whole entry, looked up): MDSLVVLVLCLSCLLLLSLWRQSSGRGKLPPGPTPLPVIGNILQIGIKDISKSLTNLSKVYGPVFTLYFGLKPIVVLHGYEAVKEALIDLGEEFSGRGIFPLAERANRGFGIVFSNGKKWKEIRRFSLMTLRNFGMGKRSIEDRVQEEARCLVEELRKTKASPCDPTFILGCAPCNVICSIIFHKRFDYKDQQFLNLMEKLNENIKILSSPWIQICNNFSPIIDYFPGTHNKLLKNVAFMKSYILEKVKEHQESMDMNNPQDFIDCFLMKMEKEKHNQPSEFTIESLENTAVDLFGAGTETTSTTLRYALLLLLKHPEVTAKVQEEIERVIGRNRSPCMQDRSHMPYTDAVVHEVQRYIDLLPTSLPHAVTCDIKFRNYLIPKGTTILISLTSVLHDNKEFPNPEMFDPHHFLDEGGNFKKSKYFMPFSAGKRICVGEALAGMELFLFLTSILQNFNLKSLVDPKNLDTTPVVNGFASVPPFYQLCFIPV
CYP2C9 inhib – inhibitors of human CYP2C9. CYP2C9 Supersomes, luciferin-H conversion, luminescence. inhibition, % at 5 µM. hit rate 20% among 96,000. P11712;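 active = blocking of liver enzyme CYP2C9 beyond about 50% at 5 µM, limit read from the data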
The depositor's hits bear a star. Hits are enriched below; roughly 22% of the tested compounds scored in any of these assays.

What do the screens show for `COc1ccc(C)cc1NC(=O)C(C)N(c1ccc(C)cc1)S(C)(=O)=O` (stereo not given)?
CYP2C19 activ: 0.6; F-actin modifier: -26.6; CYP2C19 inh: 44.3; E-sel TNF inh: 3.8; CYP2C9 activ: 0.4; CYP2C9 inhib: 55.6*

How did O=C(c1cc2ccccc2o1)N1CCN=C1SCc1cccc(F)c1 do in these assays?
CYP2C19 activ: 1.1; F-actin modifier: -1.0; CYP2C19 inh: -8.4; E-sel TNF inh: -10.1; CYP2C9 activ: 1; CYP2C9 inhib: -2.7

How did O=C(Nc1ccccc1C(=O)NCc1ccco1)c1ccccc1 do in these assays?
CYP2C19 activ: 0.5; F-actin modifier: 21.5; CYP2C19 inh: 54.3*; E-sel TNF inh: -20.1; CYP2C9 activ: 0.3; CYP2C9 inhib: 73.8*

How did COc1cc(C(=O)Nc2ccccc2N2CCOCC2)ccc1OCc1c(C)noc1C do in these assays?
E-sel TNF inh: -8.3

Results for COc1ccc(C)cc1NC(=O)CN(c1ccccc1)S(C)(=O)=O ?
CYP2C19 activ: 0.8; F-actin modifier: 14.3; CYP2C19 inh: 22.4; CYP2C9 activ: 0.5; CYP2C9 inhib: 50.6*

Results for O=C(CSc1ncccc1-c1nc2ccccc2[nH]1)N1CCN(c2ccccc2F)CC1 ?
CYP2C19 activ: 0.9; F-actin modifier: 24.5; CYP2C19 inh: 10.7; E-sel TNF inh: -9.2; CYP2C9 activ: 0.8; CYP2C9 inhib: 19.2

Results for Cc1cc(N2CCOCC2)nc2ccc(NC(=S)NCc3ccc4c(c3)OCO4)cc12 ?
E-sel TNF inh: -2.0

How did CCOC(=O)c1sc2nccc(N(C)C)c2c1N=CNOCc1ccccc1 do in these assays?
CYP2C19 activ: 0.4; F-actin modifier: 7.0; CYP2C19 inh: 61.0*; E-sel TNF inh: -0.3; CYP2C9 activ: 0.3; CYP2C9 inhib: 72.3*

Results for COC(=O)CSc1nc(SCc2ccccc2Cl)nc2c1CCCC2 ?
CYP2C19 activ: 0.5; F-actin modifier: -19.2; CYP2C19 inh: 49.6; E-sel TNF inh: 6.0; CYP2C9 activ: 0.3; CYP2C9 inhib: 69.2*

Results for CC1=C(C(=O)Nc2ccccn2)C(c2ccc(N(C)C)cc2)n2ncnc2N1 (stereo not given) ?
CYP2C19 activ: 1; F-actin modifier: 11.2; CYP2C19 inh: -3.3; E-sel TNF inh: 18.4; CYP2C9 activ: 0.9; CYP2C9 inhib: 8.9

How did O=C(O)CCc1ccc(-c2ccc(Cl)cc2)n1Cc1ccco1 do in these assays?
CYP2C19 activ: 0.8; F-actin modifier: 25.0; CYP2C19 inh: 18.3; E-sel TNF inh: 5.9; CYP2C9 activ: 0.9; CYP2C9 inhib: 10.6

Results for CCOC(=O)C1CCN(C(C(=O)NC2CCCC2)c2ccc(C)cc2)CC1 (stereo not given) ?
CYP2C19 activ: 0.9; F-actin modifier: -10.0; CYP2C19 inh: 8.0; CYP2C9 activ: 0.6; CYP2C9 inhib: 41.4

Results for CCOc1cc(NC(=O)c2cnccn2)c(OCC)cc1NC(=O)c1cccc(F)c1 ?
E-sel TNF inh: -22.1

How did CC(=N\Nc1ccccc1)/C(=N/O)C(=O)Nc1ccccc1 do in these assays?
CYP2C19 activ: 0.9; F-actin modifier: -17.9; CYP2C19 inh: 6.6; E-sel TNF inh: -35.8; CYP2C9 activ: 1; CYP2C9 inhib: -0.1

Results for CCCCOCCCNC(=O)c1cccc(OC)c1 ?
E-sel TNF inh: 2.8

How did COc1cc(NC(=O)c2noc3c2CCC3)c(OC)cc1Cl do in these assays?
CYP2C19 activ: 0.9; CYP2C19 inh: 7.9; E-sel TNF inh: -42.7; CYP2C9 activ: 0.9; CYP2C9 inhib: 14.7

Results for COC(=O)Cn1c(CN(Cc2ccccc2)Cc2ccccc2)nc2c1c(=O)[nH]c(=O)n2C ?
CYP2C19 activ: 0.7; F-actin modifier: -9.6; CYP2C19 inh: 34.8; E-sel TNF inh: -4.1; CYP2C9 activ: 0.5; CYP2C9 inhib: 52.7*

What do the screens show for `CCC1(CC)C(=O)C(C)(C)C(=O)OC1c1ccccn1` (stereo not given)?
CYP2C19 activ: 0.7; F-actin modifier: -5.0; CYP2C19 inh: 32.8; E-sel TNF inh: -6.0; CYP2C9 activ: 0.4; CYP2C9 inhib: 60.0*

How did Cc1ccc(CNC(=O)Cc2csc(Nc3nc(=S)[nH]c4ccccc34)n2)cc1 do in these assays?
CYP2C19 activ: 0.4; F-actin modifier: -1.7; CYP2C19 inh: 64.9*; CYP2C9 activ: 0.2; CYP2C9 inhib: 82.2*

How did CC(C)OC(=O)CSc1nnc(-c2cccnc2)n1Cc1ccccc1 do in these assays?
CYP2C19 activ: 1.1; F-actin modifier: -0.4; CYP2C19 inh: -6.2; E-sel TNF inh: 2.7; CYP2C9 activ: 1; CYP2C9 inhib: -4.2

What do the screens show for `O=C(c1ccccc1NS(=O)(=O)c1cccs1)N1CCCC1`?
CYP2C19 activ: 0.9; F-actin modifier: 21.0; CYP2C19 inh: 7.8; CYP2C9 activ: 0.9; CYP2C9 inhib: 8.8

What do the screens show for `CCc1cc2c(=O)nc3n(c2s1)Cc1ccccc1/C3=C(/O)c1cccc([N+](=O)[O-])c1`?
CYP2C19 activ: 1.1; F-actin modifier: 7.0; CYP2C19 inh: -13.2; E-sel TNF inh: -19.4; CYP2C9 activ: 0.5; CYP2C9 inhib: 51.6*

How did CCOC(=O)C1CCCN(C(=O)c2ccc(OC(C)=O)cc2)C1 (stereo not given) do in these assays?
CYP2C19 activ: 0.7; F-actin modifier: 22.9; CYP2C19 inh: 35.0; E-sel TNF inh: 25.2; CYP2C9 activ: 0.9; CYP2C9 inhib: 12.5

How did O=C1C2=C(Nc3ccccc3SC2c2ccco2)c2ccccc21 (stereo not given) do in these assays?
CYP2C19 activ: 0.8; CYP2C19 inh: 18.7; CYP2C9 activ: 0.2; CYP2C9 inhib: 78.1*

How did Cc1ccc(C2CC(c3cccs3)=NN2C(=O)CSC2=NN3CCCC(=O)N=C3S2)cc1 (stereo not given) do in these assays?
CYP2C19 activ: 0.1; F-actin modifier: 6.3; CYP2C19 inh: 91.1*; E-sel TNF inh: 7.2; CYP2C9 activ: 0.2; CYP2C9 inhib: 81.6*

How did CC1CCCCN1S(=O)(=O)c1ccc(C(=O)Nc2nnc(-c3ccccc3Cl)o2)cc1 (stereo not given) do in these assays?
CYP2C19 activ: 0.7; F-actin modifier: -5.9; CYP2C19 inh: 27.6; CYP2C9 activ: 0.8; CYP2C9 inhib: 22.3

How did O=C(NCCc1ccccc1)C1CCN(S(=O)(=O)c2ccc(-n3cnnn3)cc2)CC1 do in these assays?
CYP2C19 activ: 1; F-actin modifier: -7.1; CYP2C19 inh: 2.6; E-sel TNF inh: -0.8; CYP2C9 activ: 0.9; CYP2C9 inhib: 5.3

How did Clc1ccc(CN2CCN(c3ncnc4scc(-c5cccs5)c34)CC2)cc1 do in these assays?
CYP2C19 activ: 0.2; F-actin modifier: 24.2; CYP2C19 inh: 83.5*; E-sel TNF inh: 9.1; CYP2C9 activ: 0.7; CYP2C9 inhib: 29.3

How did CCN(CC)S(=O)(=O)c1ccc(NC(=O)c2ccc(N(C)S(C)(=O)=O)cc2)cc1 do in these assays?
F-actin modifier: -3.6; E-sel TNF inh: 13.3

Results for O=C(CN1C(=O)CC(c2ccco2)Sc2ccccc21)Nc1ccc2c(c1)OCCO2 (stereo not given) ?
CYP2C19 activ: 0.1; CYP2C19 inh: 88.4*; E-sel TNF inh: -35.0; CYP2C9 activ: 0.5; CYP2C9 inhib: 49.4
